Results reported in PubChem BioAssay (Tox21).
“And” between values parts separate entries of the source, which are not always exact repeats. Equal entries are not always repeated. Records with an inconclusive call do not appear. Where a call stands in place of a potency, no number is given. Where a structure was tested more than once in an assay, its records may differ in their call. The source made the active and inactive calls. Unless noted, the call rests on the fitted dose curve; in most records, active means well fitted curve in the direction sought with a large enough effect in the repeat runs; inconclusive means weak or mixed curves; inactive means no such curve, though single readings can be large; an effect the other way counts as inactive or inconclusive. Starred links: 1 amine or outer side, 2 acyl side, 3 side chain; linkers in the order of their positions; H or OH if unused. Positions of bridges follow the written chain, without caps; N, C: chain ends. Non-standard residues stand in square brackets, D forms with d. Residues, ends and D or L forms follow the SMILES beside them. Chains are numbered I, II in the order given. Actinocin(9to1) = Cc1c2oc3c(C)ccc(C(=O)[*:1])c3nc-2c(C(=O)[*:2])c(N)c1=O; NMeV = CN[C@H](C(=O)O)C(C)C; Sar = CNCC(=O)O

Columns and labels:
[1] = qHTS assay to test for compound auto fluorescence at 460 nm (blue) in HEK293 cell free culture (AID 720681)
How it was run: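 Test compounds were pinned into cell-free culture medium (DMEM with 10% FBS) and fluorescence was read directly at Ex/Em 405/460 nm. Signals were expressed as fluorescence equivalents of triamterene, with DMSO vehicle as control.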

[2] = qHTS assay to test for compound auto fluorescence at 590 nm (red) in HEK293 cell free culture (AID 720683)
How it was run: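 Tox21 10K library compounds were pinned into cell-free DMEM with 10% FBS and fluorescence was read at excitation 540 nm. Activity is expressed as Rose Bengal sodium equivalency.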

[3] = qHTS assay to test for compound auto fluorescence at 590 nm (red) in HepG2 cell free culture (AID 720684)
How it was run: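 Ex 540 / Em 590 nm read of compound in cell-free MEM (10% FBS). Rose Bengal sodium reference.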

[4] = qHTS assay to test for compound auto fluorescence at 460 nm (blue) in HepG2 cell free culture (AID 720685)
How it was run: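 Cell-free plates of MEM plus 10% FBS received 23 nL compound or DMSO vehicle; blue-channel (405/460 nm) intensity scored against triamterene as reference fluorophore.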

[5] = qHTS assay to test for compound auto fluorescence at 535 nm (green) in HepG2 cell free culture (AID 720686)
[6] = qHTS assay to test for compound auto fluorescence at 460 nm (blue) in HepG2 cells (AID 720687)
How it was run: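 Cells (2,000/well in MEM with 10% FBS) attached overnight at 37 C, then were exposed to compound or DMSO for 1 hr at 37 C, 5% CO2. Fluorescence read at Ex/Em 405/460 nm, expressed as triamterene-equivalent signal.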

[7] = biological target: Glucocorticoid receptor (Homo sapiens) (UniProt P04150); assay: qHTS assay to identify small molecule agonists of the glucocorticoid receptor (GR) signaling pathway (AID 720691; active means well fitted activation curve with a large enough effect in the signal ratio in the repeat runs, not every such curve was filed as active; the % refers to the signal ratio)
How it was run: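 Steps: seed GR-bla HeLa cells, incubate 4 h at 37 C/5% CO2; pin-transfer DMSO-dissolved compounds; incubate 18 h at 37 C; add LiveBLAzer B/G FRET substrate; after 2 h at room temperature, measure fluorescence.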

[8] = qHTS assay to identify small molecule antagonists of the glucocorticoid receptor (GR) signaling pathway - cell viability counter screen (AID 720693); further: nearly all actives have a fitted effect of over 55% in size; further: potency means the concentration at half of the fitted maximal effect
[9] = qHTS assay for identifying genotoxic compounds that show differential cytotoxicity against isogenic chicken DT40 cell lines with known DNA damage response pathways - wild type cell line (AID 743012); further: nearly all actives have a fitted effect of over 60% in size; further: potency means the concentration at half of the fitted maximal effect
How it was run: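 Cytotoxicity in repair-proficient parental chicken DT40 cells serves as the comparator for Rad54/Ku70- and Rev3-deficient lines. Cells were exposed to compounds for 40 h at 37 C/5% CO2, and ATP-based luminescence (CellTiter-Glo) measured viability.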

[10] = qHTS assay for identifying genotoxic compounds that show differential cytotoxicity against isogenic chicken DT40 cell lines with known DNA damage response pathways - Rev3 mutant cell line (AID 743014); further: nearly all actives have a fitted effect of over 55% in size; further: potency means the concentration at half of the fitted maximal effect
[11] = qHTS assay for identifying genotoxic compounds that show differential cytotoxicity against isogenic chicken DT40 cell lines with known DNA damage response pathways - Rad54/Ku70 mutant cell line (AID 743015); further: nearly all actives have a fitted effect of over 60% in size; further: potency means the concentration at half of the fitted maximal effect
[12] = qHTS assay to identify small molecule antagonists of the androgen receptor (AR) signaling pathway - cell viability counter screen (AID 743033; further: nearly all actives have a fitted effect of over 45% in size; further: potency means the concentration at half of the fitted maximal effect)
[13] = qHTS assay to identify small molecule antagonists of the androgen receptor (AR) signaling pathway using the MDA cell line - cell viability counter screen (AID 743041; further: nearly all actives have a fitted effect of over 45% in size)
How it was run: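 In this qHTS counter assay, fluorescence intensity after CellTiter-Fluor addition indicated viability of MDA-kb2 AR-luc cells given compounds and R1881 for 16 h at 37C.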

[14] = qHTS assay to test for compound auto fluorescence at 535 nm (green) in HEK293 cell free culture (AID 720682)
How it was run: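 Using fluorescein as calibrant, autofluorescence was quantified at 485/535 nm in cell-free DMEM containing 10% FBS after pintool addition of compound or vehicle.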

[15] = biological target: Androgen receptor (Homo sapiens) (UniProt P10275); assay: qHTS assay to identify small molecule agonists of the androgen receptor (AR) signaling pathway (AID 743036; active means well fitted activation curve with a large enough effect in the signal ratio in the repeat runs, with a control signal flat, not every such curve was filed as active; the % refers to the signal ratio)
How it was run: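 In this Tox21 qHTS, 2,000 HEK293 AR-bla cells per well were incubated with compounds for 16 h at 37C and 5% CO2. Fluorescence intensity was recorded 2 h after adding LiveBLAzer B/G FRET substrate at room temperature.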

[16] = biological target: Androgen receptor (Homo sapiens) (UniProt P10275); assay: qHTS assay to identify small molecule agonists of the androgen receptor (AR) signaling pathway using the MDA cell line (AID 743040; further: nearly all actives have a fitted effect of over 20% in size)
How it was run: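 Cell-based luciferase reporter: MDA-kb2, MMTV promoter (AR + GR response elements). 16 h compound exposure at 37C; ONE-Glo, 30 min RT, luminescence.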

[17] = biological target: Androgen receptor (Homo sapiens) (UniProt P10275); assay: qHTS assay to identify small molecule antagonists of the androgen receptor (AR) signaling pathway using the MDA cell line (AID 743042; further: nearly all actives have a fitted effect of over 55% in size; further: potency means the concentration at half of the fitted maximal effect)
How it was run: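 MDA-kb2 cells (human breast carcinoma, stably carrying an MMTV-luciferase reporter responsive to AR and GR) were plated at 3,000 cells/well and preincubated 5 hr at 37C, then given compound plus R1881 agonist for 16 h. ONE-Glo luminescence was read.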

[18] = biological target: Androgen receptor (Homo sapiens) (UniProt P10275); assay: qHTS assay to identify small molecule antagonists of the androgen receptor (AR) signaling pathway (AID 743035; active means well fitted inhibition curve with a large enough effect in the signal ratio in the repeat runs, not every such curve was filed as active; the % refers to the signal ratio; further: potency means the concentration at half of the fitted maximal effect)
How it was run: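 Steps: seed AR-UAS-bla GripTite HEK293 cells, incubate 4 h at 37C; pin in test compound, then add agonist R1881; incubate 16 h at 37C; add LiveBLAzer B/G FRET substrate, 2 h at room temperature; read fluorescence.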

[19] = biological target: Glucocorticoid receptor (Homo sapiens) (UniProt P04150); assay: qHTS assay to identify small molecule antagonists of the glucocorticoid receptor (GR) signaling pathway (AID 720692; active means well fitted inhibition curve with a large enough effect in the signal ratio in the repeat runs, not every such curve was filed as active; the % refers to the signal ratio)
How it was run: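 Antagonism was scored as loss of dexamethasone-driven (5 nM final) reporter signal in HeLa cells bearing a glucocorticoid response element–beta-lactamase construct, after 18 h compound exposure at 37 C and 2 h FRET substrate loading.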

Sequence of Androgen receptor (Homo sapiens) (P10275 whole entry, looked up): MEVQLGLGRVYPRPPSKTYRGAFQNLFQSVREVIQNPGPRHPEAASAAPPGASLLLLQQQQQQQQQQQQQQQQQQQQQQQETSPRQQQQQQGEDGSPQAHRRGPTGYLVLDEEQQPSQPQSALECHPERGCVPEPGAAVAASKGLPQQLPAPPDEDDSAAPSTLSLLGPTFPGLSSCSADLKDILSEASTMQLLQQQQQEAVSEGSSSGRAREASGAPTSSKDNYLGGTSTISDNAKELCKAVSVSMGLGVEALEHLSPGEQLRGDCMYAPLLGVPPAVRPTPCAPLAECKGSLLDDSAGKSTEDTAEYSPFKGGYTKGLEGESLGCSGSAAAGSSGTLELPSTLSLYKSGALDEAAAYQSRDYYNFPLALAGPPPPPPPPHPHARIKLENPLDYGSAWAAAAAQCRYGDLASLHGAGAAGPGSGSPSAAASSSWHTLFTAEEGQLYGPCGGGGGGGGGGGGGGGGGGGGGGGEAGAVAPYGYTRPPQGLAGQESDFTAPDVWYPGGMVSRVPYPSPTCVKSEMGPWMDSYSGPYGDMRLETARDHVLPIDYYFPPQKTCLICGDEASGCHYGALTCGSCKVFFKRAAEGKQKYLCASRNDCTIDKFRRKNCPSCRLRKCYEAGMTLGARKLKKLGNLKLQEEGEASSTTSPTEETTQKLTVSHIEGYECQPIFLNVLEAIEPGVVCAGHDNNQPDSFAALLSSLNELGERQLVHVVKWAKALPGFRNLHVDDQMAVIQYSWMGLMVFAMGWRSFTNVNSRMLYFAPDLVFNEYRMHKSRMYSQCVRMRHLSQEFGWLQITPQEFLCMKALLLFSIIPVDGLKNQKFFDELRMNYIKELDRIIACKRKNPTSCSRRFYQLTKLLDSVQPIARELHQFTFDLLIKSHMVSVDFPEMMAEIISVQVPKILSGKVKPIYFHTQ
Sequence of Glucocorticoid receptor (Homo sapiens) (P04150 whole entry, looked up): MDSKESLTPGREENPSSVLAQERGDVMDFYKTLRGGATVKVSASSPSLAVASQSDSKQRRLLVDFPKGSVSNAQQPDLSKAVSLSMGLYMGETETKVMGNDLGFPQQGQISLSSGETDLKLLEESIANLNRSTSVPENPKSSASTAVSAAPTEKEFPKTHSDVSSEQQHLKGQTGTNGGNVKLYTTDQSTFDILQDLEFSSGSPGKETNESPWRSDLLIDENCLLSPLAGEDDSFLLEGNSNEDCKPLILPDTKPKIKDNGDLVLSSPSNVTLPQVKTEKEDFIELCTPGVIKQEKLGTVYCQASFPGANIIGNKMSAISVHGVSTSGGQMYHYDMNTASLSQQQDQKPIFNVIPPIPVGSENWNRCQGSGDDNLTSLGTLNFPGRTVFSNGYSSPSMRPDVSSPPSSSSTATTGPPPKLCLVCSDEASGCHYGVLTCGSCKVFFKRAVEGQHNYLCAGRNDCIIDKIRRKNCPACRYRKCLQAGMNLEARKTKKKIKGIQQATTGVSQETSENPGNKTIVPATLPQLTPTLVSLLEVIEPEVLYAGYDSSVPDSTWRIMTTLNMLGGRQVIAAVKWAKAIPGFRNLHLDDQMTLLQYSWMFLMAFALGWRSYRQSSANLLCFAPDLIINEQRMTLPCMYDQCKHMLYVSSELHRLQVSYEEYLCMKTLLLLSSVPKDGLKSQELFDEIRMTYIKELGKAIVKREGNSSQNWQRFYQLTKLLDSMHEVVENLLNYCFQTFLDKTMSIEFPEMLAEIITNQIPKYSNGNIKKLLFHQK

Structure (SMILES)	Potency [1]	outcome [2]	outcome [3]	Potency [4]	Potency [5]	Potency [6]	Potency [7]	Potency [8]	Potency [9]	Potency [10]	Potency [11]	Potency [12]	Potency [13]	Potency [14]	Potency [15]	outcome [16]	Potency [17]	Potency [18]	Potency [19]
CCOC(=O)C(C)C(C)=O (centres undefined)	inactive	inactive	inactive	inactive	inactive	inactive	inactive	inactive	inactive	inactive	inactive	inactive	inactive	–	–	–	–	–	–
CCc1ccc(C(c2ccc(CC)cc2)C(Cl)Cl)cc1	inactive	inactive	inactive	inactive	inactive	inactive	inactive	inactive	inactive	inactive	inactive	inactive	inactive	inactive	inactive	inactive	inactive	–	–
CC(=O)C1=C(C)[C@@H]2C[C@@]3(C1)[C@H](C)CC[C@H]3C2(C)C	inactive	inactive	inactive	inactive	inactive	inactive	–	inactive	inactive	inactive	inactive	inactive	inactive	–	–	–	–	–	–
Cc1cccc2n[nH]nc12	inactive	inactive	inactive	–	inactive	inactive	–	inactive	inactive	inactive	inactive	inactive	inactive	inactive	–	–	–	–	–
CC(C)(O)CCC(C)(C)O	inactive	inactive	inactive	inactive	inactive	inactive	inactive	inactive	inactive	inactive	inactive	inactive	inactive	inactive	–	inactive	inactive	–	–
Cc1cc(Cc2cc(C)cc(C(C)(C)C)c2O)c(O)c(C(C)(C)C)c1	inactive	inactive	inactive	inactive	inactive	inactive	–	12.4 µM (active) and 13.8 µM (active)	15.4 µM (active) and 17.2 µM (active)	13.8 µM (active) and 19.3 µM (active)	9.74 µM (active) and 15.4 µM (active)	22 µM (active)	–	inactive	–	–	–	–	–
O	inactive	inactive	inactive	inactive	inactive	inactive	–	inactive	inactive and 13.9 µM (active)	inactive and 9.81 µM (active)	inactive	inactive	inactive	–	–	–	–	–	–
OCCN1CCNCC1	inactive	inactive	inactive	inactive	inactive	inactive	inactive	inactive	–	31.2 µM (active)	inactive	inactive	inactive	inactive	–	–	–	–	–
CC(C)C(=O)c1c(C(C)C)nn2ccccc12	inactive	inactive	inactive	–	inactive	inactive	–	inactive	–	inactive	–	inactive	inactive	–	–	–	–	–	–
COC(c1ccccc1)(c1ccccc1)[C@H](Oc1nc(C)cc(C)n1)C(=O)O	inactive	inactive	inactive	inactive	inactive	inactive	inactive	inactive	inactive	inactive	inactive	inactive	inactive	–	–	–	–	–	–
CCCCCC(=O)O[C@]1(C(C)=O)CC[C@H]2[C@@H]3CCC4=CC(=O)CC[C@]4(C)[C@H]3CC[C@@]21C	inactive	inactive	inactive	inactive	inactive	inactive	inactive	–	3.76 µM (active) and 3.83 µM (active)	3.76 µM (active) and 2.15 µM (active)	7.5 µM (active) and 5.41 µM (active)	inactive and 24.4 µM (active)	inactive	–	–	–	–	–	–
Cc1c2oc3c(C)ccc(C(=O)N[C@@H]4C(=O)N[C@H](C(C)C)C(=O)N5CCC[C@H]5C(=O)N(C)CC(=O)N(C)[C@@H](C(C)C)C(=O)O[C@@H]4C)c3nc-2c(C(=O)N[C@@H]2C(=O)N[C@H](C(C)C)C(=O)N3CCC[C@H]3C(=O)N(C)CC(=O)N(C)[C@@H](C(C)C)C(=O)O[C@@H]2C)c(N)c1=O (I: T[dV]P[Sar][NMeV] / II: T[dV]P[Sar][NMeV]; ester I:1-I:C, II:1-II:C; linker I:N-II:N via Actinocin(9to1))	inactive	inactive	inactive	inactive	inactive	inactive	–	239 nM (active) and 9.5 nM (active)	6.7 nM (active) and 1.1 nM (active)	7.5 nM (active) and 0.7 nM (active)	2.4 nM (active)	inactive	–	inactive	inactive	inactive	15 nM (active) and 4.2 nM (active)	23.9 nM (active) and 1 nM (active)	–
C=CS(=O)(=O)O	inactive	inactive	inactive	inactive	inactive	inactive	inactive	inactive	inactive	inactive	inactive	inactive	inactive	inactive	–	–	–	–	–
O=C(Cl)c1cccc(C(=O)Cl)c1	inactive	inactive	inactive	inactive	inactive	inactive	inactive	inactive	inactive	inactive	inactive	inactive	inactive	–	–	–	–	–	inactive
N[C@@H]1CONC1=O	inactive	inactive	inactive	inactive	inactive	inactive	inactive	–	inactive	inactive	inactive	inactive	inactive	inactive	–	–	–	–	–
NC(Cc1ccc(Cl)cc1)C(=O)O (centres undefined)	inactive	inactive	inactive	–	inactive	inactive	inactive	inactive	inactive	–	inactive	inactive	inactive	inactive	–	–	–	–	–
CCn1cc(C(=O)O)c(=O)c2cc(F)c(N3CCNC(C)C3)c(F)c21 (centres undefined)	inactive	inactive	inactive	–	inactive	inactive	inactive	inactive	26.6 µM (active)	inactive	inactive	inactive	inactive	inactive	–	–	–	–	inactive
